# Source: PubChem
# 12-LOX inh = inhibitors of human 12S-lipoxygenase ALOX12; P18054; purified 12hLO, xylenol orange hydroperoxide absorbance; Potency, µM (doses to about 108 µM), for the others: at the top dose activity change, negative = inhibition, actives largely listed as inhibitors; 580,000 tested, 1.1% active; AID 1671190; active means well fitted inhibition curve with a large enough effect; inconclusive means small, poorly fitted or top-dose-only effect, or another doubt; inactive means no such curve, though single readings can be large or run the other way; further: potency means the concentration at half of the fitted maximal effect; on the % scale 0 is the no-effect control and ±100 the full control effect
#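 Hydroperoxide product was detected by ferrous iron/xylenol orange as the 573 to 405 nm absorbance ratio. Arachidonic acid at 40 uM (final) was turned over for 30 min at room temperature by 150 nM human 12hLO, pH 7.0 Hepes buffer, after 15 min compound preincubation.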
# LDHA block = inhibitors of human lactate dehydrogenase A. P00338. purified LDHA, NADH/diaphorase-resazurin fluorescence; active compounds read low. activity change, % (values are at about 110 or 230 µM). 480,000 tested, 0.15% active; in the data active means activity change below about -30%; inconclusive means mostly about -25% to -30%;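 further: plate controls were DMSO wells for no effect and wells without enzyme for full effect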
#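 LDH5 2 nM; NADH 0.06 mM, pyruvate 0.2 mM; 200 mM Tris pH 7.4, EDTA, Tween-20; 5 min RT. Detection: diaphorase 0.133 mg/mL + resazurin 37 µM, fluorescence ex540/em590 at 0 and 20 min; normalized to enzyme-free and DMSO wells.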
# KCNH2 3.1 block = inhibitors of human KCNH2 3.1 potassium channel isoform; U2OS KCNH2 3.1, thallium flux FluxOr; active compounds read low; activity change, % (tested at about 1.8 µM); 340,000 tested, 0.95% active; AID 720553;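 active means maximum activity change below -70%; inconclusive means maximum activity change from -70% to -50%; inactive means maximum activity change above -50%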;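 further: thallium influx rate constant from kinetic fluorescence after stimulation buffer; on the % scale 0 is the no-effect control and ±100 the full control effect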
#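 Measured as rate of thallium-driven FluxOr signal in transduced U2OS cells carrying the 3.1 channel, read kinetically for 2 min upon stimulation; values are rate constants scaled to DMSO control wells.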
# ClpP mod = qHTS Assay for Activators of ClpP | ATP-dependent Clp protease proteolytic subunit (Bacillus subtilis (strain 168)), P80244 | purified B. subtilis ClpP, FRET peptide cleavage, 20 min | Potency, µM (series often up to 57.5 µM), without a hit: at the highest dose activity change, negative = active | 340,000 tested, 1.9% active | AID 651965, 2013; active means well fitted falling curve with a large enough effect; inconclusive means small, poorly fitted or top-dose-only effect; inactive means no such curve, though single readings can be large or run the other way; further: potency means the concentration at half of the fitted maximal effect; the source files actives as falling curves though it sought activators and does not explain the sign; nearly all actives have a fitted effect of over 65% in size
#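 FRET quenching reversal measured ClpP activation: 10 microg/mL B. subtilis ClpP at pH 8 with the FRET-FV decapeptide, read at 430 nm after 320 nm excitation. The 20-min minus 0-min signal was scaled between DMSO/no-enzyme wells and ADEP (5.8 microM final).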
# hERG WT inh = inhibitors of human wildtype KCNH2 potassium channel; AID 720551; 340,000 tested, 0.37% active; activity change, % at 1.84 µM; U2OS, BacMam KCNH2, thallium flux FluxOr; active compounds read low; Q12809;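 active means maximum activity change below -70%; inconclusive means maximum activity change between -70% and -50%; inactive means maximum activity change above -50%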; further: on the % scale 0 is the no-effect control and ±100 the full control effect
#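 U2OS cells were transduced with wild-type KCNH2 virus (2.03 x 10^8 / mL) for 4 h at room temperature, then cultured overnight at 37 C. Thallium flux was read with FluxOr dye. Rate constants were normalized to DMSO controls.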
# Chronic BCR inh = blocks chronic active B-cell receptor signaling; ABC-DLBCL IkBa-CBG/CBR reporter, luminescence ratio, 4 h; Potency, µM (titrated, usually from 46.1 µM), for the others: at the highest dose activity change, negative = inhibition, usual class: inhibitors; 340,000 tested, 0.05% active; AID 493014; active means well fitted inhibition curve with a large enough effect in the signal ratio, with a control signal flat, not every such curve was filed as active; inconclusive means small, poorly fitted or top-dose-only effect, or effect the other way, or a change in a side signal; the % refers to the signal ratio;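 further: potency means the concentration at half of the fitted maximal effect; plate controls were basal doxycycline-induced cells for no effect and cells given 10 µM MG132 for full effect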
#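 Cell line TMD8 (human ABC DLBCL), stably expressing tet-inducible CBG68-IkBa fusion and CBR; IMDM/0.5% FBS; cpd up to 46 uM; dox induction, 4 h, 37C/5% CO2; dual luminescence; green/red ratio; MG132 control.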
# Active calls of the source: *; ? = inconclusive; . = not tested or not shown; [ ] = remark or other dose. In the library only some 3% were active in any assay of this set; here they are far more common.
SMILES,12-LOX inh,LDHA block,KCNH2 3.1 block,ClpP mod,hERG WT inh,Chronic BCR inh
CC(C(=O)NCCS(=O)(=O)c1ccc(Br)cc1)S(=O)(=O)c1ccc(Cl)cc1 (stereo not given),-9%,-35*,-3,.,4,-1%
COc1ccc(-c2nc3ccccc3c(=O)n2NC(=S)N(C)C)cc1,35µM*,-3,0,-1%,6,4%
O=C(OCC(=O)N1CCCC1)c1cc(-c2ccco2)nc2ccccc12,6.3µM*,10,.,.,.,.
CCOC(=O)c1c(C)n(C)c2ccc(OCC#N)cc12,4%,-2,.,.,.,.
COC(=O)c1cc(OC)c(OC)cc1NC(=O)Nc1ccc(OC)cc1,0%,-2,-6,25µM*,3,2%
O=C(N/N=C/c1ccccc1)c1ccc(-c2ccccc2)cc1,8%,-7,0,-2%,0,3%
O=C(Nc1cccc2nsnc12)c1ccc(-c2ccc(Br)cc2)o1,35µM*,16,4,-3%,3,-1%
CC(C)c1ccc(NC(=S)NCCc2c[nH]c3ccccc23)cc1,35µM*,-1,3,-2%,0,0%
CCOC(=O)CCc1c(C)c2ccc(OCC(=O)N3CCOCC3)c(C)c2oc1=O,1%,2,6,10µM*,-7,-5%
Cc1ccc(-c2cc(Nc3ccccc3C(F)(F)F)nc(C)n2)cc1,16µM*,-9,.,.,.,.
Cc1ccc(-c2nnc(-c3cccnc3)o2)cc1,0%,-4,0,4%,1,-1%
O=C(O)/C=C/C(=O)Nc1ccccc1-c1ccccc1,?,-11,6,25µM*,-3,-5%
Clc1cccc(Cc2c(-c3ccco3)nc3ccc(Cl)cn23)c1,22µM*,-5,.,-16%,.,.
CC(C)CN1CCN(CCO)CC1,-20%,10,.,.,.,.
O=C(CSc1ncnc2nc(N3CCOCC3)sc12)Nc1cc(C(F)(F)F)ccc1Cl,-23%,12,.,.,.,.
CC1(C)Cc2c(sc(NC(=O)COc3ccc(Cl)cc3)c2C(N)=O)C(C)(C)N1,4%,0,-73*,1%,16,3%
CSc1nc(C)cc(/C=C\c2ccccc2)c1C#N,?,-12,1,28µM*,8,3%
Cn1c(CCN2CCN(c3ccccn3)CC2)nc2cc(NS(=O)(=O)c3ccccc3)ccc21,3%,-7,-76*,-2%,-28,-12%
COc1ccc(Nc2cc(C)c3cc([N+](=O)[O-])ccc3n2)cc1,1%,-5,-99*,-3%,-7,?
CC(C)(C)NCc1cc2ccccc2[nH]c1=O,4%,-2,-2,-18%,12,17%
O=C(O)c1ccc(N/N=C/c2ccnc3ccccc23)cc1,13%,-37*,-2,-1%,1,?
Cc1ccc(S(=O)(=O)Nc2nc(C)c(NC(=O)OCCCl)s2)cc1,?,-3,-8,1%,1,-5%
CSc1cccc(CN2CCCC(CNC(=O)c3ccc(F)cc3)C2)c1 (stereo not given),15%,-4,-21,-2%,19,-12%
COc1ccc(-c2cc3nc4c(c(=O)n3[nH]2)CCC4)cc1,0%,-3,12,22µM*,15,?
COc1ccc(OC)c(CNC(=O)c2ccc3c(c2)c(C)c(C)n3C)c1,-13%,-8,.,-22%,.,.
SMILES,12-LOX inh,LDHA block,KCNH2 3.1 block,ClpP mod,hERG WT inh,Chronic BCR inh
CC(C)[C@@H](C(=O)NC1CCN(Cc2ccccc2)CC1)N1C(=O)N2CCc3c([nH]c4ccccc34)[C@@]2(C)C1=O,5%,-3,-87*,-5%,?,?
C=CCn1c(=O)c2ccc(C(=O)NCc3ccccc3)cc2n(Cc2cccc(Cl)c2)c1=O,-1%,0,-7,28µM*,-5,7%
O=c1c2sc(-c3ccccc3)cc2nc2n1CCCCC2,-5%,-2,4,.,-1,?
COc1ccc(NC(=O)C(c2ccccc2)N2CCN(c3ccccn3)CC2)cc1Cl (stereo not given),1%,4,-109*,.,15,?
CC(C)Cc1nc(N2CCN(C(=O)Cc3ccccc3)CC2)c(C#N)c2c1COC(C)(C)C2,.,.,.,.,.,10%
N#Cc1c2c(c(NCc3cccnc3)n3c1nc1ccccc13)CCC2,-3%,2,6,32µM*,-4,16%
NC1CC(c2cc(N3CCN(c4nnc(C(F)(F)F)s4)CC3)ncn2)C1 (stereo not given),9%,.,.,.,.,.
Cc1ccccc1Cn1c(=O)n(Cc2ccc(Cl)cc2)c(=O)c2cccnc21,-16%,-15,.,25µM*,.,.
Cc1ncoc1C(=O)N1CC[C@H](CO)[C@H](NC(=O)c2ccccc2)C1,29%,.,.,.,.,.
CCNC(=O)C(C)Nc1nc(-c2ccccc2)nc2ccccc12 (stereo not given),-29%,-3,.,.,.,.
O=C1c2ccccc2CN1C1CCN(Cc2cccc3ccccc23)CC1,50µM*,.,.,.,.,.
CNS(=O)(=O)c1cc(C(=O)NCc2coc(-c3cccs3)n2)cc(C)c1C,-4%,-3,.,.,.,.
CCc1ccc(-c2cc(C(=O)N/N=C/c3ccccn3)[nH]n2)cc1,6%,-5,?,.,-14,?
O=[S+]([O-])(NCC1CN(Cc2ccc3[nH]ccc3c2)CC12CN(c1ccccc1)C2)c1ccccc1 (stereo not given),35µM*,.,.,.,.,.
CCn1c(C)[n+](CC)c2ccc(S(=O)(=O)NC)cc21,-14%,-10,10,.,0,5%
Nc1c(C(=O)O)cccc1[N+](=O)[O-],?,3,.,.,.,.
Cc1nnc(NC(=O)CSc2nccn2C)s1,-5%,0,6,-1%,-23,-13%
CCC(C)c1ccc(O)c(NC(=O)c2cccnc2)c1 (stereo not given),0%,-2,-16,0%,0,15%
COc1ccc(C(NC(=O)Cc2ccccc2)c2ccc(OC)c(OC)c2)cc1OC,-3%,-9,.,.,.,.
